Results: PubChem BioAssay (NCATS)
Inconclusive results are not listed. A call without a number means that no potency is given here. Unmarked numbers belong to inactive results. Activity calls are given as the source filed them. Calls come from the whole dose curve; as a rule, active = well fitted inhibition curve with a large enough effect; inconclusive = small, poorly fitted or top-dose-only effect; inactive = no such curve, though single readings can be large or run the other way.

Assays:
[1] = system: Zika virus NS2B-NS3 protease (unlinked complex); experiment: Primary screen GU Rhodamine qHTS for Zika virus inhibitors: Unlinked NS2B-NS3 protease assay (AID 1347159); note: nearly all actives have a fitted effect of over 60% in size
Method in brief: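 Percent inhibition derives from the 15-min fluorescence change (ex 480, em 540 nm), normalized to no-enzyme and no-inhibitor wells. Reactions contained 25 nM NS2B-NS3 complex and 1.5 microM substrate in 10 mM Tris-HCl pH 8.0.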

[2] = system: Zika virus NS2B-NS3 protease (linked construct); experiment: Primary screen NINDS Rhodamine qHTS for Zika virus inhibitors (AID 1347160); note: nearly all actives have a fitted effect of over 55% in size
Method in brief: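 In 10 mM Tris-HCl pH 8.0 containing 0.01% Tween 20, linked NS2B-NS3 protease (25 nM final) is exposed to test compounds for 15 min. Cleavage of 1.5 microM Rhodamine110 substrate is tracked by fluorescence over 15 min.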
Potency is the fitted concentration of half-maximal effect.

CC1(C)OC(=O)C(OCC2CC2)=C1c1ccc(S(C)(=O)=O)cc1
Potency [1]: inactive
Potency [2]: inactive

CC1(C)CC(=O)N(CCCCN2CCN(c3ncccn3)CC2)C(=O)C1
Potency [1]: inactive
Potency [2]: inactive

CC1CCC2C(C(=O)O)=CC3C(O)C(C)(C)CC123 (stereo not drawn)
Potency [1]: inactive
Potency [2]: inactive

Cc1nnc(C(C)C)n1C1CC2CCC(C1)N2CC[C@H](NC(=O)C1CCC(F)(F)CC1)c1ccccc1 (stereo partly drawn)
Potency [1]: inactive
Potency [2]: inactive

C/C=C(\C)C(=O)O[C@@H]1CC2[C@@H](CC=C3C[C@@H](O[C@H]4C[C@H](OC)[C@H](O[C@H]5C[C@H](OC)[C@H](O[C@H]6C[C@H](OC)[C@H](O[C@H]7C[C@@H](OC)[C@H](O[C@@H]8O[C@H](CO)[C@@H](O)[C@H](O)[C@H]8O)[C@@H](C)O7)[C@@H](C)O6)[C@@H](C)O5)[C@@H](C)O4)CC[C@@]32C)[C@@]2(O)CC[C@H](C(C)=O)[C@@]12C (stereo partly drawn)
activity change, negative = inhibition [1]: 20.3% [at 19.1 µM]
activity change, negative = inhibition [2]: 1.97% [at 10.7 µM]

CC(=O)O[C@@H]1C[C@@]23C[C@@]24CC[C@H](OC2OC[C@@H](O)[C@H](O)[C@H]2O)C(C)(C)[C@@H]4CC[C@H]3[C@]2(C)CC3OC4(C[C@@H](C)C3[C@@]12C)OCC1(C)OC14 (stereo partly drawn)
Potency [1]: inactive
Potency [2]: inactive

CC(C)(C)NCc1cc(Nc2ccnc3cc(Cl)ccc23)c2c(c1O)CCCC2
activity change, negative = inhibition [1]: 0% [at 1.28 µM]
outcome [2]: inactive [at 0.684 µM]

CC(NCc1ccc(OCc2cccc(F)c2)cc1)C(N)=O (stereo not drawn)
Potency [1]: inactive
Potency [2]: inactive

C=CC1(C)CC2=CCC3C(C)(C(=O)O)CCCC3(C)C2CC1OC(C)=O (stereo not drawn)
Potency [1]: inactive
Potency [2]: inactive

Nc1nc(CC(=O)Nc2ccc(CCNCC(O)c3ccccc3)cc2)cs1 (stereo not drawn)
Potency [1]: inactive
Potency [2]: inactive

CC1CCC2(C(=O)OC3OC(COC4OC(CO)C(O)C(O)C4O)C(O)C(O)C3O)CCC3(C)C(=CCC4C5(C)CCC(O)C(C)(C(=O)O)C5CCC43C)C2C1(C)O (stereo not drawn)
Potency [1]: inactive
Potency [2]: inactive

CCCOc1ccn2c(C(C)=O)cc(-c3ccccc3S(C)(=O)=O)c2c1
Potency [1]: inactive
Potency [2]: inactive

OC[C@H]1O[C@@H](Oc2ccc3c(c2)OC[C@H]2c4cc5c(cc4O[C@@H]32)OCO5)[C@H](O)[C@@H](O)[C@@H]1O
Potency [1]: inactive
Potency [2]: inactive

COC(=O)C1=C[C@@H](O)[C@@H](O)[C@H](O[C@@H]2O[C@H](COC(=O)/C=C/c3ccccc3)[C@@H](O)[C@H](O)[C@H]2O)C1
Potency [1]: inactive
Potency [2]: inactive

COC(=O)C1=CO[C@@H](O[C@@H]2O[C@H](CO[C@@H]3O[C@H](COC(=O)/C=C/c4ccc(O)cc4)[C@@H](O)[C@H](O)[C@H]3O)[C@@H](O)[C@H](O)[C@H]2O)[C@@H]2C(CO)=CC[C@H]12
Potency [1]: inactive
Potency [2]: inactive

CN(C)C/C=C/C(=O)Nc1ccc(C(=O)Nc2cccc(Nc3ncc(Cl)c(-c4c[nH]c5ccccc45)n3)c2)cc1
Potency [1]: inactive
Potency [2]: inactive

O=C(O)[C@H]1CCCC[C@H]1C(=O)N1CCc2ccccc2[C@H]1CN1C(=O)c2ccccc2C1=O
Potency [1]: inactive
Potency [2]: inactive

CC(=O)O[C@@]1(C)C[C@@H](O)[C@]2(O)C=CO[C@@H](O[C@@H]3O[C@H](CO)[C@@H](O)[C@H](O)[C@H]3O)[C@@H]21
Potency [1]: inactive
Potency [2]: inactive

COC(=O)[C@@]1(C)CC[C@]2(C(=O)O[C@@H]3O[C@H](CO)[C@@H](O)[C@H](O)[C@H]3O)CC[C@]3(C)C(=CCC4[C@@]5(C)CC[C@H](O[C@@H]6O[C@H](C(=O)O)[C@@H](O)[C@H](O)[C@H]6O)C(C)(C)C5CC[C@]43C)[C@@H]2C1 (stereo partly drawn)
Potency [1]: inactive
Potency [2]: inactive

Cc1coc2c1CC1OC1(C)CCC1OC1(C)C2 (stereo not drawn)
Potency [1]: inactive
Potency [2]: inactive

CC1=CCC2C(C)(CO)CCCC2(CO)C1CO (stereo not drawn)
Potency [1]: 15.8 µM (active)
Potency [2]: 15.8 µM (active)

C[C@@]12C[C@]3(O)O[C@H](O1)[C@]1(COC(=O)c4ccccc4)[C@H]3C[C@@]12O[C@@H]1O[C@H](COC(=O)c2ccccc2)[C@@H](O)[C@H](O)[C@H]1O
Potency [1]: inactive
Potency [2]: inactive

CC(=O)O[C@H]1CC[C@@]2(CI)C(=CC[C@@H]3[C@@H]2CC[C@]2(C)[C@@H]([C@H](C)CCCC(C)C)CC[C@@H]32)C1
activity change, negative = inhibition [1]: 13.5% [at 19.1 µM]
activity change, negative = inhibition [2]: 7.05% [at 10.7 µM]

CC(=O)c1c(O)cc2c(c1C)C(=O)CC(O)C2 (stereo not drawn)
Potency [1]: inactive
Potency [2]: inactive

O=C1NC(Cc2ccc(O)cc2)C(=O)N2CCCC12 (stereo not drawn)
Potency [1]: inactive
Potency [2]: inactive

O=C(O)C[C@@H](NC(=O)c1cc(-c2ccc(-c3ccncc3)cc2)cs1)c1ccccc1
Potency [1]: 15.8 µM (active)
Potency [2]: 20 µM (active)

CCOC(=O)[C@H]1O[C@@H]1C(=O)N[C@@H](CC(C)C)C(=O)NCCC(C)C
Potency [1]: inactive
Potency [2]: inactive

C=C1CC2C3(C)C(OC(C)=O)CC(=O)OC(C)(C)C3C(O)C(OC(C)=O)C2(C)C2C(=O)OC(C)C(=O)C12C (stereo not drawn)
Potency [1]: inactive
Potency [2]: inactive

Cc1c(CN(C)C(=O)/C=C/c2cnc3c(c2)CCC(=O)N3)oc2ccccc12
Potency [1]: inactive
Potency [2]: inactive
